Source: PubChem (several laboratories)
MRP resist rev – compounds reversing MRP-mediated drug resistance. actives 0.04% (n = 85,000). differential viability (reversal), % at 10 µM. H69AR cells + 2 uM doxorubicin, CellTiter-Glo, 72 h. AID 602;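 active = viability drop by adding the cancer drug above about 55%, with treated viability meeting a 40% cutoff, limit read from the data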;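 note: viability without doxorubicin minus viability with 2 µM doxorubicin for each compound; larger differential means the compound sensitizes cells more to doxorubicin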
S1P2 blocker – blocks the human S1P2 receptor. O95136. cell-based S1P2 antagonist assay, inhibition at 5 uM. inhibition, % at 5 µM. actives 0.21% (n = 97,000). AID 736; in the data active = inhibition above about 45%;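 note: CRE beta-lactamase reporter cells expressing human S1P2 stimulated with S1P; 0% = agonist at EC80 alone and 100% = agonist plus reference antagonist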
GALR2 ag – agonists of human galanin receptor 2 (GALR2) | activation, % (no concentration beside the values) | GALR2-expressing cells, agonist activation read-out | O43603 | actives 0.48% (n = 140,000); in the data active = activation above about 5%, passing the limit was not always enough;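 note: 0% = vehicle buffer wells and 100% = reference agonist at full effect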
Target sequence (O43603 whole entry, looked up): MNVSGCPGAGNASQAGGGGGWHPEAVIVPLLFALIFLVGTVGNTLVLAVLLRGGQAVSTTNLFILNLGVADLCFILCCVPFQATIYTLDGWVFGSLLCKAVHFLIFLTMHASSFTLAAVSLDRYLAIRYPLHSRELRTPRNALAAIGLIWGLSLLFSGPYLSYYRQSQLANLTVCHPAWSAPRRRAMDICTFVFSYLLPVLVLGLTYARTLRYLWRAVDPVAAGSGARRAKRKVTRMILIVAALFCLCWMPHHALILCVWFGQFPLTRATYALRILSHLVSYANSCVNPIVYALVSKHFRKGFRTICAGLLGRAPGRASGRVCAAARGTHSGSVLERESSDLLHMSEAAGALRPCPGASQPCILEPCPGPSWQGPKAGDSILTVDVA
S1P2 agonist – activates the human S1P2 receptor; S1P2-expressing cell line, agonist reporter read-out; activation, % at 4.5 µM; actives 0.46% (n = 97,000); in the data active = activation above about 16%;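 note: 0% = vehicle low control and 100% = maximal reference agonist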
MRP1 act – activates MRP-1; AID 799; H69AR cells + doxorubicin, viability rescue, CellTiter-Glo; viability increase, % at 10 µM; actives 0.61% (n = 140,000);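 active = viability gain under doxorubicin at or above a set limit, the compound median plus 3 SD, cut at about 4.7% in these data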;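 note: MRP-1 overexpressing cells given doxorubicin 25 µM after compound pretreatment; 18-22 h compound pretreatment then 72 h with doxorubicin before readout; 0% = doxorubicin-only wells and 100% = vehicle-treated cells without doxorubicin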
GALR2 antag – GALR2 (human) receptor antagonism; GALR2-expressing cells, antagonist mode; inhibition, % at 4 µM; actives 0.39% (n = 140,000); AID 828;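 note: cells stimulated with galanin 1-16 at roughly its EC80; 0% = agonist challenge control and 100% = basal control without agonist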
GALR2 blk conf – GALR2 (human) antagonism confirmed; shares compounds with GALR2 antag; GALR2-expressing cells, antagonist mode, inhibition; inhibition, % at 4 µM; actives 60% (n = 480);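 note: cells stimulated with galanin at about its EC80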
BLA inh counter – beta-lactamase inhibition, GALR2 counterscreen; shares compounds with GALR2 antag; CHO NFAT-BLA reporter, beta-lactamase FRET, thapsigargin-stimulated; inhibition, % at 4.2 µM; actives 36% (n = 480);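 active = inhibition above the mean inhibition across tested compounds plus 3 SD, cut at about 27% in these data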;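 note: 0% = 500 nM thapsigargin stimulated wells and 100% = unstimulated BSA only wells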
The depositor's hits bear a star. Only some compounds are listed: those with a hit (about 1.8% of all), similar ones and a draw of the others. Cut-off read from the data, not from the text of the source, unless noted: active = inhibition above about 27%; inactive = the rest.

Screening Cc1nc(N2CCN(S(=O)(=O)c3ccc(F)cc3)CC2)c2c(C)c(C)sc2n1 returned MRP resist rev -2.
Cc1ccc(C(=O)NCC(=O)OCC(=O)Nc2ccccc2[N+](=O)[O-])cc1 was read as GALR2 ag -1, MRP1 act -1 and GALR2 antag 3.
CC[C@@H]1C=C(C)C[C@H](C)C[C@H](OC)[C@H]2O[C@@](O)(C(=O)C(=O)N3CCCC[C@H]3C(=O)O[C@H](/C(C)=C/[C@@H]3CC[C@@H](O)[C@H](OC)C3)[C@H](C)[C@@H](O)CC1=O)[C@H](C)C[C@@H]2OC was read as GALR2 ag -1, MRP1 act -3, GALR2 antag 101*, GALR2 blk conf 103* and BLA inh counter 104*.
O=C(CSCc1ccc(Cl)cc1)N/N=C/c1c(Cl)cccc1Cl was read as GALR2 ag 1, MRP1 act 2 and GALR2 antag -1.
For CC(C)OC(=O)CSc1nc2ccccc2s1 the results were MRP resist rev -13, S1P2 blocker -24, GALR2 ag -3, S1P2 agonist -4, MRP1 act -1, GALR2 antag 34*, GALR2 blk conf 6 and BLA inh counter 15.
O=C(Cc1ccccc1)Nc1nc2ccccc2[nH]1 was read as MRP resist rev 16, S1P2 blocker 16, GALR2 ag -1, S1P2 agonist -4, MRP1 act -1 and GALR2 antag 9.
Screening Nc1nonc1C(=O)NCCNCc1cc(Br)ccc1OCc1ccccc1F returned MRP resist rev -10, S1P2 blocker 73*, GALR2 ag -2, S1P2 agonist -3, MRP1 act -2, GALR2 antag 32*, GALR2 blk conf 33* and BLA inh counter 52*.
For CCOC(=O)c1ccc(NC(=O)Cn2ncc(Cl)c(Cl)c2=O)cc1 the results were GALR2 ag 0, MRP1 act -5, GALR2 antag 82*, GALR2 blk conf 67* and BLA inh counter 48*.
Screening Cc1cc2nc(C3CCCN(C(=S)Nc4ccccc4C)C3)[nH]c2cc1C (stereo not given) returned S1P2 blocker 6, GALR2 ag 0, S1P2 agonist -1, MRP1 act -3 and GALR2 antag -2.
Screening COC(=O)c1c(NC(=O)c2c(-c3ccccc3Cl)noc2C)sc2c1CCC2 returned MRP resist rev 11, S1P2 blocker -16, GALR2 ag -1, S1P2 agonist -2, MRP1 act -1 and GALR2 antag 7.
For COc1ccc(C(=O)c2cc([N+](=O)[O-])ccc2N2CCOCC2)cc1 the results were GALR2 ag 2, MRP1 act -4, GALR2 antag 34*, GALR2 blk conf 28* and BLA inh counter 49*.
Screening N#Cc1cc(-c2ccccc2)cnc1Cl returned S1P2 blocker 14, GALR2 ag -2, S1P2 agonist -5, MRP1 act 0 and GALR2 antag 6.
Screening CC(C)(C)SCCNC(=O)/C=C/c1ccc(F)cc1 returned GALR2 ag -2, MRP1 act -1 and GALR2 antag -6.
